# Experimental data taken from PubChem BioAssay (NCATS).
# “And” between values parts separate entries of the source, which are not always exact repeats. Equal entries are not always repeated. Inconclusive results are not listed. Entries that show only a call come without a potency. The source made the active and inactive calls. Unless noted, the call rests on the fitted dose curve; in most records, active means well fitted curve in the direction sought with a large enough effect; inconclusive means small, poorly fitted or top-dose-only effect, or another doubt; inactive means no such curve, though single readings can be large; an effect the other way counts as inactive or inconclusive.
# What was measured:
# [1] = target: Cytochrome P450 2C19 (Homo sapiens) (UniProt P33261); assay: qHTS Assay for Inhibitors and Substrates of Cytochrome P450 2C19 (AID 899); further: nearly all actives have a fitted effect of over 60% in size; further: potency means the concentration at half of the fitted maximal effect
# Sequence of Cytochrome P450 2C19 (Homo sapiens) (P33261 whole entry, looked up): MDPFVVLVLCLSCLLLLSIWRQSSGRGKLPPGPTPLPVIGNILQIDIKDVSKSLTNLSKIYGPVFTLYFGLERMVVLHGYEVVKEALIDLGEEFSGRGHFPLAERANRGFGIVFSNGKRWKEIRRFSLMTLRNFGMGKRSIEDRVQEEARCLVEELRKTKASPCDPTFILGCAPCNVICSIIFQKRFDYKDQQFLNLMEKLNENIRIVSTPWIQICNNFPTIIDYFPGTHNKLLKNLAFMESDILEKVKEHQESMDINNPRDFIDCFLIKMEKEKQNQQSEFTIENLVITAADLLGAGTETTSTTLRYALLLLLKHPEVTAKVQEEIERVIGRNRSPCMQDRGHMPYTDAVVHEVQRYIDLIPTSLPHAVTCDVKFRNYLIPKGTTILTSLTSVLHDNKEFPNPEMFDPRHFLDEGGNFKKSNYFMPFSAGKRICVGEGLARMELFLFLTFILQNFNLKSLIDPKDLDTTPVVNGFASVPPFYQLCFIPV
# Method in brief: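 Luminescent read-out of luciferin formed from Luciferin-H EGE (10uM, equal to KM). Enzyme 5nM in 50mM KPO4; compound added, 10 min at 37C, then NADPH regenerating system for 60 min at 37C. Full inhibition defined by 57uM ketoconazole.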
# [2] = target: Cytochrome P450 2C9 (Homo sapiens) (UniProt P11712); assay: qHTS Assay for Inhibitors and Substrates of Cytochrome P450 2C9 (AID 883); further: nearly all actives have a fitted effect of over 60% in size; further: potency means the concentration at half of the fitted maximal effect
# Sequence of Cytochrome P450 2C9 (Homo sapiens) (P11712 whole entry, looked up): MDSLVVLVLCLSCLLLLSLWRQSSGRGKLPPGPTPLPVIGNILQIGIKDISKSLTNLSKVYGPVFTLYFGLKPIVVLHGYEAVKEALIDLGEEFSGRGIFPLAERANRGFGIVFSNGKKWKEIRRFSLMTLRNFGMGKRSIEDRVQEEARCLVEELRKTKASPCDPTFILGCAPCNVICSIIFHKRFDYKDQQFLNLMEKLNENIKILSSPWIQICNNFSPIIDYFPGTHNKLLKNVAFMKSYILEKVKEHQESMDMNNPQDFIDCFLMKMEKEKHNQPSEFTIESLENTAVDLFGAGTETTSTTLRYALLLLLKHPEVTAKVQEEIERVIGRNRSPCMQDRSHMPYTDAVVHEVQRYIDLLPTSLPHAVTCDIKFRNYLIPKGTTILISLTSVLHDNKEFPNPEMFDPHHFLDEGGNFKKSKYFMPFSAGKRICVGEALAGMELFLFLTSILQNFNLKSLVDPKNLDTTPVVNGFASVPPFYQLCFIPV
# Method in brief: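 10nM CYP2C9 + 100uM Luciferin-H (=KM), 25mM KPO4; cpd 10 min 37C; NADPH regen, 60 min 37C; stop/detect with P450 Glo-Buffer 20 min; luminescence. Norm. to 57uM sulphaphenazole as full inhibition.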
# [3] = target: Luciferin 4-monooxygenase (Photinus pyralis) (UniProt P08659); assay: Biochemical firefly luciferase enzyme assay for NPC (AID 624030);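 further: purified P. pyralis luciferase at 10 nM with luciferin and ATP substrate; nearly all actives have a fitted effect of over 70% in size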
# Sequence of Luciferin 4-monooxygenase (Photinus pyralis) (P08659 whole entry, looked up): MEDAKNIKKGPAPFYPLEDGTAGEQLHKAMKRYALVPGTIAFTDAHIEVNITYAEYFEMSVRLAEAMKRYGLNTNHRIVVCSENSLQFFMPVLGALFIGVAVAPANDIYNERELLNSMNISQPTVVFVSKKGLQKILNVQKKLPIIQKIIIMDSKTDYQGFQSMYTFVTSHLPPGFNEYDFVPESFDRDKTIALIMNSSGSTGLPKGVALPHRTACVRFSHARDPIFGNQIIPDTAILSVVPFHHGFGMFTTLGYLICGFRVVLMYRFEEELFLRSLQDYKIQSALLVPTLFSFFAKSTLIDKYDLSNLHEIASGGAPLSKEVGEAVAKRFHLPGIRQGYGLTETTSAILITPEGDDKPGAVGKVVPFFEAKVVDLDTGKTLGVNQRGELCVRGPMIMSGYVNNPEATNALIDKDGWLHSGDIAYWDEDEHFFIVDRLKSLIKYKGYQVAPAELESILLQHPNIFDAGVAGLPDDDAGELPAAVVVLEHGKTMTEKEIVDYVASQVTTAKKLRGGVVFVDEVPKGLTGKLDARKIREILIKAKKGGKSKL
# Method in brief: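 Purified P. pyralis luciferase at 10 nM in 50 mM Tris Acetate (final), luminescence read within 5 minutes of enzyme addition to compounds. Activity normalised to PTC124 versus DMSO; concentration-response curves classed by r2, magnitude and activity.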
# [4] = target: Cytochrome P450 3A4 (Homo sapiens) (UniProt P08684); assay: qHTS Assay for Inhibitors and Substrates of Cytochrome P450 3A4 (AID 884); further: nearly all actives have a fitted effect of over 50% in size; further: potency means the concentration at half of the fitted maximal effect
# Sequence of Cytochrome P450 3A4 (Homo sapiens) (P08684 whole entry, looked up): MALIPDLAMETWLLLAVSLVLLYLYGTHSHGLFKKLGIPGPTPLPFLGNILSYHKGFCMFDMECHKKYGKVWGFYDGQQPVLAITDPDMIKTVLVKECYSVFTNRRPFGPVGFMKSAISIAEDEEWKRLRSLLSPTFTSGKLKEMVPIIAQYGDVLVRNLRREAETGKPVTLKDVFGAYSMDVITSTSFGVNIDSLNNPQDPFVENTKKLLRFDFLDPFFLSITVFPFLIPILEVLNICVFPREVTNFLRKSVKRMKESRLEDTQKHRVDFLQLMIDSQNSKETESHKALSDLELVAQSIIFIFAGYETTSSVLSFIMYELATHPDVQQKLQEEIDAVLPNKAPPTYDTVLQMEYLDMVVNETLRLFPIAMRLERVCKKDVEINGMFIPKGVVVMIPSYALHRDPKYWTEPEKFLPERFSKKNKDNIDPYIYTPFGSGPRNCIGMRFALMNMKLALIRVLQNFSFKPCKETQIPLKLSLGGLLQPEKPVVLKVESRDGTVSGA
# Method in brief: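 Luminescent readout of luciferin produced by CYP3A4 (20 nM) dealkylation of Luciferin-PPXE, 25 uM (its KM). NADPH-driven reaction ran 60 min at RT after 10 min compound preincubation; data scaled to 57 uM ketoconazole as 100% inhibition.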
# [5] = qHTS Assay for Identification of Small Molecule Agonists for Hypoxia Response Element Signaling Pathway (AID 914; active means well fitted activation curve with a large enough effect in the signal ratio, with a control signal flat, not every such curve was filed as active; the % refers to the signal ratio); conditions: ME-180 (cervical carcinoma) HRE-bla reporter, beta-lactamase ratio, CoCl2, 17 h; stronger effect = higher value
# Method in brief: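 Read-out: CCF4 FRET ratio of 460nm to 530nm emission (excitation 405nm) after 2.5 hours at room temperature, taken from HRE-bla ME-180 cells that had been exposed to compound and EC50 CoCl2 for 17 hours.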
# [6] = target: Ubiquitin carboxyl-terminal hydrolase 1 (Homo sapiens) (UniProt O94782); assay: Inhibitors of USP1/UAF1: Pilot qHTS (AID 504865); further: nearly all actives have a fitted effect of over 35% in size; further: potency means the concentration at half of the fitted maximal effect;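 on activity change, negative = inhibition: rhodamine fluorescence freed from ubiquitin-rhodamine substrate followed over time; top concentration of the series differs between compounds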
# Sequence of Ubiquitin carboxyl-terminal hydrolase 1 (Homo sapiens) (O94782 whole entry, looked up): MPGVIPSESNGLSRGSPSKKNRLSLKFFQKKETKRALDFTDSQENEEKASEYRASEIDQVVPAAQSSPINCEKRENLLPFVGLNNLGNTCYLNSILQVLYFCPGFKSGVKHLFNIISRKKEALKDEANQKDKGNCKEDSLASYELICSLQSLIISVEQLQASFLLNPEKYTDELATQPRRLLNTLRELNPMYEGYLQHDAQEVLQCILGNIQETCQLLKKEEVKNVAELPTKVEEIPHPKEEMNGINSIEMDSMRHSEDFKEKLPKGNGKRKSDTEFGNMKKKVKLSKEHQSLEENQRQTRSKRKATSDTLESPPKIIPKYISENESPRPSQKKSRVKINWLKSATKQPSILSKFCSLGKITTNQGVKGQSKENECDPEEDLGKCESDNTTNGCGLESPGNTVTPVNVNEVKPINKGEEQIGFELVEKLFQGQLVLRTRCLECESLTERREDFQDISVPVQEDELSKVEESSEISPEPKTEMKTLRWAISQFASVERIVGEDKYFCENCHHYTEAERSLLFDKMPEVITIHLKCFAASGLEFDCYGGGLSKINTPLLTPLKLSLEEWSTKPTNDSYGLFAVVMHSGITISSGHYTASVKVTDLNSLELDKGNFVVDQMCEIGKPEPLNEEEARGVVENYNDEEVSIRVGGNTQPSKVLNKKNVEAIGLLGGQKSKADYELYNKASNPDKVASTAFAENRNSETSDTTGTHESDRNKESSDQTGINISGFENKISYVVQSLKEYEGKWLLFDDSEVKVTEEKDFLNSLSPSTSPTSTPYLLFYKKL
# Method in brief: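 Kinetic fluorescence assay: 1nM USP1/UAF1, 15 min compound preincubation, then 150nM Ub-Rho; 480/540 nm.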
# [7] = target: ATP-dependent 6-phosphofructokinase (Trypanosoma brucei brucei) (UniProt O15648); assay: qHTS Assay to Find Inhibitors of T. brucei phosphofructokinase: hit validation (AID 492961)
# Sequence of ATP-dependent 6-phosphofructokinase (Trypanosoma brucei brucei) (O15648 whole entry, looked up): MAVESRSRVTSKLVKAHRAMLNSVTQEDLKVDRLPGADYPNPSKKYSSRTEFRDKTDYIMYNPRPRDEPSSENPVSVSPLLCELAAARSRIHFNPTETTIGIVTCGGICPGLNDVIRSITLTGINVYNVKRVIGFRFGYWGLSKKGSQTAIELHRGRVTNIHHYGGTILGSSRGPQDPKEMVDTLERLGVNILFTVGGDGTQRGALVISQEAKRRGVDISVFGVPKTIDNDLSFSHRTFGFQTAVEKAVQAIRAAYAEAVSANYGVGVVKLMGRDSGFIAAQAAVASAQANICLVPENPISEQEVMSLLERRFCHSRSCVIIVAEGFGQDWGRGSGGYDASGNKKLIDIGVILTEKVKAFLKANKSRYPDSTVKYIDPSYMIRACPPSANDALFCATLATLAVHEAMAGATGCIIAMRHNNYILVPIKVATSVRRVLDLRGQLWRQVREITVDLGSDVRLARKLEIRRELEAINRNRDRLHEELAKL
# Method in brief: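 Luminescence from ADP-Glo reports ADP generated as T. brucei PFK (1.25 nM) phosphorylates 0.5 mM fructose-6-phosphate using 0.1 mM ATP. Reactions ran 45 min at room temperature, pH 8.0.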
# [8] = S16 Schwann cell viability assay (CellTiter-Glo assay) (AID 624031);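 further: cellular ATP luminescence as a viability measure; nearly all actives have a fitted effect of over 70% in size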
# Method in brief: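 Luminescent ATP read-out (CellTiter-Glo) after 24 h compound exposure of native S16 rat Schwann cells at 37 °C. Signals were normalized between cell-free wells and DMSO-treated cells, set as 0% activity.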
# [9] = S16 Schwann cell PMP22 intronic element beta-lactamase assay (AID 624044; calls by dose curve; further: nearly all actives have a fitted effect of over 15% in size)
# Method in brief: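 Beta-lactamase reporter under a PMP22 intronic regulatory element in stable S16 rat Schwann cells; 24 h compound exposure. 460 nm blue signal normalized between DMSO (0%) and potassium clavulanate, with 535 nm FRET tracking viability; curves classed by r2 and response.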
# [10] = qHTS profiling for inhibitors of Plasmodium falciparum proliferation (AID 504749); further: potency means the concentration at half of the fitted maximal effect; on all read-outs here: nearly all actives have a fitted effect of over 60% in size; conditions: P. falciparum in erythrocytes, SYBR Green DNA, 72 h; for activity, negative = inhibition: at 28.7 µM (top of the series)
# Method in brief: (§1)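 SYBR Green fluorescence (ex 485 nm, em 535 nm) reports parasite DNA after 72 h compound exposure of infected red cells at 0.3% parasitemia, 2.5% hematocrit; signal normalized to 0.29 uM artemisinin and vehicle wells.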
# 3D7 = assay: as above; conditions: P. falciparum in erythrocytes, SYBR Green DNA, 72 h; series mostly up to 28.7 µM
# Method in brief: as §1
# CP191 = assay: as above; conditions: P. falciparum in erythrocytes, SYBR Green DNA, 72 h; series mostly up to 28.7 µM
# Method in brief: as §1
# CP237 = assay: as above; conditions: P. falciparum in erythrocytes, SYBR Green DNA, 72 h; series mostly up to 28.7 µM
# Method in brief: as §1
# CP250 = assay: as above; conditions: P. falciparum in erythrocytes, SYBR Green DNA, 72 h; series mostly up to 28.7 µM
# Method in brief: as §1
# CP252 = assay: as above; conditions: P. falciparum in erythrocytes, SYBR Green DNA, 72 h; series mostly up to 28.7 µM
# Method in brief: as §1
# DFO2036 = assay: as above; conditions: P. falciparum in erythrocytes, SYBR Green DNA, 72 h; series mostly up to 28.7 µM
# Method in brief: as §1
# Dd2 = assay: as above; conditions: P. falciparum in erythrocytes, SYBR Green DNA, 72 h; series mostly up to 28.7 µM
# Method in brief: as §1
# FAB9 = assay: as above; conditions: P. falciparum in erythrocytes, SYBR Green DNA, 72 h; series mostly up to 28.7 µM
# Method in brief: as §1
# HB3 = assay: as above; conditions: P. falciparum in erythrocytes, SYBR Green DNA, 72 h; series mostly up to 28.7 µM
# Method in brief: as §1
# PC49 = assay: as above; conditions: P. falciparum in erythrocytes, SYBR Green DNA, 72 h; series mostly up to 28.7 µM
# Method in brief: as §1
structure (smiles),measurement,setting,value
Cc1ccc(S(=O)ON2CCC(C(=O)O)(c3ccccc3)CC2)cc1 (stereo not drawn),Potency,[1],inactive
CC1=NN(c2ccccc2)C(=O)[C@@H]1N=Nc1ccc([As](=O)(O)O)c(O)c1,Potency,[2],3.16 µM (active)
Cc1ccc(O)cc1 (tested in a mixture with another compound),outcome,[3],inactive
S=P(C1CCCCC1)(C1CCCCC1)[C@H](c1cccnc1)N1CCCC1,Potency,[4],3.16 µM (active)
same,Potency,[1],1.26 µM (active)
CC(C)CNCCc1ccccn1,Potency,[1],inactive
same,activation,[5],5.07% (inactive)
Cc1ccc(NC(=[OH+])c2cc3ccccc3cc2O)c(C)c1.Cc1ccc(NC(=[OH+])c2cc3ccccc3cc2O)c(C)c1.[Ni],Potency,[2],3.16 µM (active)
same,Potency,[1],2 µM (active)
COc1ccc(C[C@@H]2NC[C@H](O)[C@@H]2OC(C)=O)cc1,Potency,[6],inactive
C#CCN[C@@H](C)Cc1ccccc1,Potency,[4],inactive
O=C(O)c1cc[c]([Hg][S]c2ncnc3nc[nH]c23)cc1,Potency,[2],1.26 µM (active)
same,Potency,[1],0.631 µM (active)
CC(=O)[C@@H]1CC[C@H]2[C@H]3CC[C@H]4C[C@@H](O)CC[C@]4(C)[C@@H]3CC[C@]12C,Potency,[2],2 µM (active)
C=C[C@@H]1CN2CC[C@H]1C[C@H]2[C@H](O)c1ccnc2ccccc12,outcome,[7],inactive
same,Potency,[6],inactive
same,outcome,[3],inactive
same,outcome,[8],inactive
same,outcome,[9],inactive
same,Potency,[10]; parasite line A,89.1 nM (active)
same,Potency,[10]; parasite line B,100 nM (active)
same,Potency,3D7,158 nM (active)
same,Potency,CP191,501 nM (active)
same,Potency,CP237,1.12 µM (active)
same,Potency,CP250,1.58 µM (active)
same,Potency,CP252,1.12 µM (active)
same,Potency,DFO2036,355 nM (active)
same,Potency,Dd2,0.891 µM (active)
same,Potency,FAB9,112 nM (active)
same,Potency,HB3,224 nM (active)
same,Potency,PC49,891 nM (active)
CSC([N-]/N=C/c1cccc(C)n1)=[S]=[Cu].CS[C@H]([S-])[N-]/N=C/c1cccc(C)n1,Potency,[2],0.251 µM (active)
same,Potency,[4],3.98 µM (active)
same,Potency,[1],0.199 µM (active)
CC[C@@H]1CN2CCc3cc(OC)c(OC)cc3[C@H]2C[C@@H]1C[C@@H]1NCCc2cc(O)c(OC)cc21,Potency,[6],inactive
NNc1c(C(N)=O)c2c(N)ncnc2n1[C@@H]1O[C@H](CO)[C@@H](O)[C@@H]1O,"activity change, negative = inhibition",[2],-2.73% [at 11.4 µM] (inactive)
same,Potency,[1],inactive
C[C@@H]1O[C@H]1P(=O)(O)O,Potency,[2],inactive
C[C@@H](Cc1ccc(O)cc1)NC[C@@H](O)c1cc(O)cc(O)c1,outcome,[7],inactive
same,Potency,[6],inactive
same,outcome,[3],inactive
same,outcome,[8],inactive
same,outcome,[9],inactive
same,"activity, negative = inhibition",[10]; parasite line A,13.4% (inactive)
same,"activity, negative = inhibition",[10]; parasite line B,5.16% (inactive)
same,Potency,3D7,inactive
same,Potency,CP191,inactive
same,Potency,CP237,inactive
same,Potency,CP250,inactive
same,Potency,CP252,inactive
same,Potency,DFO2036,inactive
same,Potency,Dd2,inactive
same,Potency,FAB9,inactive
same,Potency,HB3,inactive
same,Potency,PC49,inactive
O=C1C[C@@H]2OCC=C3CN4CC[C@]56c7ccccc7N1[C@@H]5[C@@H]2[C@H]3C[C@H]46 (tested in a mixture with another compound),outcome,[7],inactive
same,Potency,[6],inactive
same,outcome,[8],inactive
same,outcome,[9],inactive
same,"activity, negative = inhibition",[10]; parasite line A,-29.7% (inactive)
same,"activity, negative = inhibition",[10]; parasite line B,-15.1% (inactive)
same,Potency,3D7,inactive
same,Potency,CP191,inactive
same,Potency,CP237,8.91 µM (active)
same,Potency,CP250,inactive
same,Potency,CP252,inactive
same,Potency,Dd2,10 µM (active)
same,Potency,FAB9,inactive
same,Potency,HB3,inactive
same,Potency,PC49,inactive
C[C@H]1CC[C@@]2(NC1)O[C@@H]1C[C@@H]3[C@@H]4CC=C5C[C@@H](O)CC[C@]5(C)[C@@H]4CC[C@]3(C)[C@H]1[C@@H]2C,"activity change, negative = inhibition",[4],33.7% [at 11.4 µM] (inactive)
C[C@@H]1O[C@@H](O[C@H]2C[C@@H](O)[C@@]3(CO)[C@H]4[C@H](O)C[C@]5(C)[C@@H](C6=CC(=O)OC6)CC[C@]5(O)[C@H]4CC[C@@]3(O)C2)[C@@H](O)[C@H](O)[C@H]1O,outcome,[7],inactive
same,Potency,[6],inactive
same,outcome,[3],inactive
same,outcome,[8],inactive
same,outcome,[9],inactive
same,"activity, negative = inhibition",[10]; parasite line A,-4.19% (inactive)
same,"activity, negative = inhibition",[10]; parasite line B,10.7% (inactive)
same,Potency,3D7,inactive
same,Potency,CP191,inactive
same,Potency,CP237,inactive
same,Potency,CP250,inactive
same,Potency,CP252,inactive
same,Potency,DFO2036,inactive
same,Potency,Dd2,inactive
same,Potency,FAB9,inactive
same,Potency,HB3,inactive
same,Potency,PC49,inactive
O=C(O)CN1CCN(CC(=O)O)CC(=O)[O][Hg][O]C(=O)C1,Potency,[2],1.26 µM (active)
same,Potency,[1],0.794 µM (active)
CC(C)[C@@]1(NC(=O)[C@@H]2C=C3c4cccc5[nH]cc(c45)C[C@@H]3N(C)C2)O[C@]2(O)[C@H]3CCCN3C(=O)[C@H](Cc3ccccc3)N2C1=O,Potency,[1],inactive
N[C@H](Cn1ccc(=O)[nH]c1=O)C(=O)O,activation,[5],10.5% (inactive)
C[C@@H]1Cc2cc3c(cc2C(c2ccc(N)cc2)=NN1)OCO3,Potency,[4],2.51 µM (active)
same,Potency,[1],2 µM (active)
COc1cc(C[C@H](C)N)c(OC)cc1I,activation,[5],2.02% (inactive) and -7.45% (inactive)
O=C(O)[C@H]1CCN1,Potency,[2],inactive
same,Potency,[4],inactive
O=C(Nc1cc[c]([Sb](=[O])([OH])[OH])cc1)c1ccccc1,"activity change, negative = inhibition",[2],2.5% [at 11.4 µM] (inactive)
same,Potency,[1],inactive
CCNC(=O)[C@@H]1O[C@@H](n2cnc3c(N)ncnc32)[C@@H](O)[C@H]1O,Potency,[1],inactive
CC(=O)c1c(O)c(C)c(O)c(Cc2c(O)c3c(c(C(=O)/C=C\c4ccccc4)c2O)OC(C)(C)C=C3)c1O,Potency,[2],0.631 µM (active)
same,Potency,[4],6.31 µM (active)
same,Potency,[1],2 µM (active)
same,Potency,[6],79.4 µM (active)
N[C@H](Cn1oc(=O)[nH]c1=O)C(=O)O,Potency,[2],inactive
same,Potency,[1],inactive
C[Se]C[C@@H](N)C(=O)O,Potency,[1],inactive
NC(=O)CN1C[C@@H](O)CC1=O,activation,[5],9.85% (inactive)
N[C@H](Cn1cc(I)c(=O)[nH]c1=O)C(=O)O,Potency,[2],inactive
same,Potency,[1],inactive
CCn1cnc2c(Nc3cccc(Cl)c3)nc(N[C@@H]3CCCC[C@H]3N)nc21,Potency,[1],inactive
CC(C)[C@@]1(NC(=O)[C@H]2C[C@H]3c4cccc5[nH]cc(c45)C[C@@H]3N(C)C2)O[C@]2(O)[C@H]3CCCN3C(=O)[C@H](Cc3ccccc3)N2C1=O,Potency,[2],2.51 µM (active)
same,Potency,[1],6.31 µM (active)
